PubChem BioAssay (NCATS)
Results filed as inconclusive are left out. Values without a mark were called inactive. Calls come from the whole dose curve; as a rule, active = well fitted inhibition curve with a large enough effect; inconclusive = small, poorly fitted or top-dose-only effect; inactive = no such curve, though single readings can be large or run the other way.

Experiment: Primary qHTS for small molecule stabilizers of the endoplasmic reticulum resident proteome: Secreted ER Calcium Modulated Protein (SERCaMP) assay (AID 1508630)
Conditions: SH-SY5Y GLuc-SERCaMP (Gaussia luciferase released on ER calcium loss) secretion, thapsigargin, luminescence; series mostly up to 38.4 µM; activity change, negative = inhibition: at the top concentration
Source text: Assay Provider: Brandon K. Harvey Ph.D.
National Institute on Drug Abuse, National Institutes of Health, Baltimore, MD
Endoplasmic reticulum (ER) dysregulation is associated with human pathologies including neurodegenerative, cardiovascular, muscular, and diabetic conditions. Maintenance of ER calcium is critical for functions of the ER and its depletion can lead to loss of ER resident proteins, in a process termed exodosis. Therapeutic compounds capable of attenuating the redistribution of ER proteins under pathological conditions may slow or stop disease progression. To identify such compounds, we performed a quantitative high-throughput screen (qHTS) using the SERCaMP assay, which monitors secretion of ER resident proteins triggered by calcium depletion.
SERCaMP was initially developed as a reporter of ER calcium homeostasis using a Gaussia luciferase with a modified signal peptide and carboxy-terminus (GLuc-SERCaMP), modifications that confer secretion of the reporter in response to ER calcium depletion (Henderson et al., 2014). The assay was used to screen 9,501 compounds, including a collection of drugs approved by the FDA (US), EMA (EU), NHI (Japan), and HC (Canada) regulatory agencies (Huang et al., 2011). Since the SERCaMP reporter reflects the exodosis phenomenon (Trychta et al., 2018a), compounds identified in the screen have the potential to prevent exodosis by different mechanisms such as stabilizing ER calcium or augmenting ERS retrieval.
1. Henderson, M.J., Wires, E.S., Trychta, K.A., Richie, C.T., and Harvey, B.K. (2014). SERCaMP: a carboxy-terminal protein modification that enables monitoring of ER calcium homeostasis. Mol Biol Cell 25, 2828-2839.
2. Huang, R., Southall, N., Wang, Y., Yasgar, A., Shinn, P., Jadhav, A., Nguyen, D.T., and Austin, C.P. (2011). The NCGC pharmaceutical collection: a comprehensive resource of clinically approved drugs enabling repurposing and chemical genomics. Sci Transl Med 3, 80ps16.
3. Trychta, K.A., Back, S., Henderson, M.J., and Harvey, B.K. (2018a). KDEL Receptors Are Differentially Regulated to Maintain the ER Proteome under Calcium Deficiency. Cell Rep 25, 1829-1840 e1826.
SEQUENCE No. (1, 2, 3, etc.); […] (e.g., Cells, Incubation, Reagent, etc.); VALUE and DESCRIPTION.
1; Reagent; 5 uL; 1000 SH-SY5Y cells per wells
3; Compound; 23 nL; Control inhibitor / compound library
5; Reagent; 100 nM; Thapsigargin
7; Reagent; 1 uL; 0.5x coelenterazine
8; Detection; Luminescence; ViewLux imaging system
NOTES (numbers refer to sequence above)
1; SH-SY5Y human neuroblastoma cells stably expressing GLuc-SERCaMP (SH-SY5Y-GLuc-ASARTDL) cells were seeded in 1,536 well white tissue culture treated plates (Corning, Cat# 7464) in DMEM-high glucose-sodium pyruvate (ThermoFisher Scientific, Cat #10569) supplemented with 10% bovine growth serum (Hyclone), 10 U/ml penicillin (Gibco), 10 ug/ml streptomycin (Gibco), and 20 mM HEPES.
2; Assay plates were incubated for 5 hour at 37C in a humidified incubator containing 5% CO2.
3; qHTS libraries (23 nl, final concentrations of 1.53 uM, 7.67 uM, 38.3 uM) or controls (neutral control: DMSO, positive control: dantrolene) were added using a Kalypsis pin-tool Robotic System equipped with 1536 pinheads.
4; Cells were then incubated for 16 hours at 37C, 5% CO2.
5; Thapsigargin was added at 100 nM to deplete ER calcium stores.
6; Cells were incubated for 4 hour (37 °C, 5% CO2)
7; Gaussia luciferase in the medium was measured by adding 1 ul of 0.5x coelenterazine (final concentration 0.07x) prepared in Gaussia Luciferase Glow Assay Buffer (Pierce), without addition of the Cell Lysis Buffer Reagent.
8; Luminescence was measured using a ViewLux […] CCD imaging system (Perkin Elmer) equipped with clear filters. […] The same controls were also used for the calculation of the Z' factor, a measure of assay quality control, as previously described (Zhang et al., 1999). […]
% is set by controls: 0 for no effect and ±100 for the full control effect.

Row | Compound | activity change, negative = inhibition
1 | CN1CCC2=C[C@@H](O)[C@@H]3OC(=O)c4cc5c(cc4C3C21)OCO5 (stereo not given in full) | -2.65%
2 | CN1CC[C@@]2(CCCN(C(=O)Oc3ccccc3)C2)C1 | -28%
3 | COc1ccc(NC(=O)N2CC[C@@]3(CCCN(C(=O)Oc4ccccc4)C3)C2)cc1 | 13.2%
4 | O=C(Oc1ccccc1)N1CCC2(CCCN(Cc3ccccc3)C2)CC1 | -15%
5 | CN1CCC2(CC1)CCN(C(=O)c1ccco1)CC2 | -29.3%
6 | c1cc(CN2CC3(CCNCC3)C2)ccn1 | -5.56%
7 | COCC(=O)N1CCC2(CCCN(Cc3ccncc3)C2)CC1 | 8.84%
8 | C=C(C)c1cc2cc(C(C)=O)c(O)cc2o1 | -1.9%
9 | O=C(O)C1=CCCN(CCOC(c2ccc(C(F)(F)F)cc2)c2ccc(C(F)(F)F)cc2)C1 | -12.7%
10 | O=C(Nc1cccc(F)c1)N1CCCC2(CCN(C(=O)Oc3ccccc3)CC2)C1 | -26.1%
11 | O=C(c1ccco1)N1CCC2(CC1)CN(Cc1ccncc1)C2 | 11.5%
12 | CC(C)NC(=O)N1CCC2(CC1)CCN(C(=O)Oc1ccccc1)CC2 | -12%
13 | O=C(Oc1ccccc1)N1CCC2(CCN(Cc3ccccc3)CC2)CC1 | 2.36%
14 | O=C(Oc1ccccc1)N1CCC2(CC1)CCN(C(c1ccccc1)c1ccccc1)CC2 | -29.3%
15 | CCOC(=O)c1ncc2[nH]c3ccc(OCc4ccccc4)cc3c2c1COC | -24.3%
16 | CS(=O)(=O)N1CCC2(CC1)CN(Cc1ccncc1)C2 | 9.13%
17 | CN1CCCC2(CCN(C(=O)Oc3ccccc3)CC2)C1 | 22%
18 | O=C(Nc1cccc(F)c1)N1CC[C@@]2(CCCN(C(=O)Oc3ccccc3)C2)C1 | -25.6%
19 | CN1CC[C@@]2(CCCN(C(=O)c3ccncc3)C2)C1 | -24.9%
20 | CC(C)CN1CC[C@@]2(CCCN(C(=O)Oc3ccccc3)C2)C1 | -18.8%

Row | Compound | activity change, negative = inhibition
21 | N#Cc1ccc(CN2CC[C@@]3(CCCN(C(=O)Oc4ccccc4)C3)C2)cc1 | -27.5%
22 | O=C(Oc1ccccc1)N1CCC2(CC1)CN(C(c1ccccc1)c1ccccc1)C2 | -21.4%
23 | CC1(C)C2C[C@@H](O)[C@]3(C)C(CC[C@@]4(C)[C@H](c5ccoc5)C[C@H]5O[C@]543)[C@@]2(C)[C@@H](O)C[C@H]1O (stereo not given in full) | -7.14%
24 | Cc1nnc2ccc(-c3cccc(C(F)(F)F)c3)nn12 | -7.35%
25 | CC(C)CN1CC2(CCN(C(=O)Oc3ccccc3)CC2)C1 | 30.2%
26 | CN1CCCC2(CCN(C(=O)c3csnn3)CC2)C1 | -11.2%
27 | c1ccc(N2CC3(CCNCC3)C2)cc1 | -28.4%
28 | O=C(c1csnn1)N1CCC[C@@]2(CCN(Cc3ccncc3)C2)C1 | 15%
29 | CC(C)CN1CCCC2(CCN(C(=O)Oc3ccccc3)CC2)C1 | 4.43%
30 | O=C(O)c1ccc(NC(=O)N2C[C@H]3C[C@@H](C2)c2cccc(=O)n2C3)cc1 | -12.2%
31 | O=C(Oc1ccccc1)N1CCC[C@@]2(CCN(Cc3cc(C(F)(F)F)cc(C(F)(F)F)c3)C2)C1 | -23.6%
32 | CN1CCCCC1c1ccc(-c2cccnc2)nc1 (stereo not given) | -0.624%
33 | O=C(c1csnn1)N1CCC2(CC1)CN(Cc1ccncc1)C2 | 11.9%
34 | O=C(c1ccco1)N1CCC[C@@]2(CCN(Cc3ccncc3)C2)C1 | 50.5%
35 | C[C@]12CC[C@@H](O)C[C@H]1CC[C@@H]1[C@H]2CC[C@]2(C)C(=O)CC[C@@H]12 | -4.98% [at 21.6 µM]
36 | O=C(Nc1cccc(F)c1)N1CC2(CCN(C(=O)Oc3ccccc3)CC2)C1 | -4.66%
37 | c1cnc(N2CCCC3(CCNCC3)C2)nc1 | -22.8%
38 | O=C(Nc1ccccc1)N1CCCC2(CCN(C(=O)Oc3ccccc3)CC2)C1 | -15.9%
39 | O=C(Nc1ccccc1)N1CCC2(CC1)CCN(C(=O)Oc1ccccc1)CC2 | 12%
40 | O=C(Nc1ccccc1)N1CC[C@@]2(CCCN(C(=O)Oc3ccccc3)C2)C1 | 17.3%
